According to the supplement of paper PMC6555819:

Experiments:
Assay in all cases: PBM binding z-score (relative to random genomic background probes); higher = stronger binding; sequences stand for … in GC…GCGATTGACAGCGTAGAATGAAGG
[1] = test system: RARb homodimer (NR concentration 270 nM)
Method in brief: (§1)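 Binding z-scores take random background probes as their reference. They come from custom Agilent 4×180K protein-binding microarrays incubated 1 h with ligand-free nuclear receptor dimers, with antibodies against each partner (one per run) detecting binding. Scanned fluorescence was regression-normalized.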

[2] = test system: RARg:RXRa (NR concentration 270 nM, RXRa partner concentration 90 nM)
Method in brief: as §1

[3] = test system: RARg homodimer (NR concentration 270 nM)
Method in brief: as §1

[4] = test system: RXRa DBDmut IVT, anti-RXR (DBD mutation: RXRa K156A/R161A, NR concentration 90 nM)
Method in brief: as §1

[5] = test system: RXRa homodimer (NR concentration 180 nM)
Method in brief: as §1

[6] = test system: THRa:RXRa (NR concentration 90 nM, RXRa partner concentration 90 nM)
Method in brief: as §1

[7] = test system: THRa homodimer (NR concentration 90 nM)
Method in brief: as §1

[8] = test system: VDR homodimer (NR concentration 270 nM)
Method in brief: as §1

Row | Sequence | PBM binding z-score [1] | PBM binding z-score [2] | PBM binding z-score [3] | PBM binding z-score [4] | PBM binding z-score [5] | PBM binding z-score [6] | PBM binding z-score [7] | PBM binding z-score [8]
1 | CCTTACCGGTCACTGACAGGTTATAGCATTTGGA | 2.7 | 3.19 | 3.15 | 0.586 | 1.2 | 1 | 0.662 | 0.617
2 | TAGCCCAGGTCATTCAGGGGCCAGTATAGAAAGC | 3.34 | 6.39 | 4.29 | 2.4 | 3.39 | 3.71 | 1.48 | 2
3 | CCTAGCAGGCCAATCTGGGTCACTTAAGGCTTGA | 2.26 | 1.07 | 1.19 | -0.0983 | 0.84 | 3.93 | 0.596 | 0.132
4 | CCTACTGGGCCAAAAAGGTCATTGTTGCCGATAA | 4.29 | 4.28 | 3.91 | 0.617 | 4.21 | 2.92 | 0.342 | 2.3
5 | CGTCCAAGGTCCTAGGAGGTCAGTGAAGACAGAT | 2.93 | 2.53 | 2.38 | 0.216 | 2.14 | 4.08 | 0.834 | 1.06
6 | AGTCAAAGTTCACTAGGTAACCTAAGATTCAGCT | 3.75 | 5.2 | 5.66 | 4.32 | 4.04 | 2.46 | 0.759 | 4.29
7 | CCTACTAGGCCATTCAGAGGTCATTGATCATATG | 4.46 | 4.99 | 3.55 | 2.14 | 4.11 | 3.42 | 2.03 | 3.93
8 | ATCGAGAGGTCGAGGTGAGTATAGAGAAAGGGAA | 2.04 | 3.39 | 3.48 | 1.2 | 3.51 | 2.76 | 0.486 | 0.635
9 | GGAACGAGGGCAAGTTAATAGCAGAGTTTGATGG | 1.35 | 1.46 | 2.01 | 2.29 | 0.717 | 1.2 | -0.0334 | 1.6
10 | TCTGCTAGGTCGGTTGGTCAGCTAACGAGCTGCC | 0.194 | 0.057 | 0.0646 | -0.000892 | -0.389 | -0.409 | -0.643 | -0.816
11 | TAGCCTAGGTCATGCGGGCCTGTATAGTGTCGGC | 2.91 | 3.78 | 4.07 | 0.686 | 2.87 | 3.03 | 1.05 | -0.143
12 | GCTAGTTGGTCAGTAAAAGCTCACACACCGGTCG | 0.375 | -0.0691 | 0.0188 | 0.421 | -0.0351 | -0.374 | -0.166 | -0.217
13 | GCTAGTTGATCAGTAAAAGGTCACACACCGGTCG | 4.9 | 5.1 | 4.68 | 0.532 | 5.54 | 3.45 | 1.59 | 1.8
14 | ACTATTAGTTGAGACGAGGGCATCCGATAGGTTG | 0.79 | 0.519 | 0.799 | 0.829 | 0.473 | 2.29 | 0.321 | 1.38
15 | CGTCAAAGTTCAATGTAACGTAACAGAAAGCAGC | 3.56 | 4.82 | 5.45 | 4.69 | 3.78 | 1.64 | -0.0537 | 3.96
16 | TTACCAAGGCGAGCTGAGGTCGTTGATCCAACTC | 0.643 | 0.197 | -0.299 | 0.038 | 0.626 | 3.13 | 1.16 | 1.49
17 | ATGTGTAGGTTAGCTGGGGTCATTCAGACTAGGC | 3.72 | 4.37 | 3.19 | 2.08 | 5.51 | 5.15 | 3.53 | 5.92
18 | CGAACTGGGTCATTGACAGGACAGTGAATAGTAA | 2.17 | 4.32 | 3.3 | 1.94 | 2.88 | 2.41 | 0.357 | 1.05
19 | CAAACTAGGTCAGAACAGGACAGTGAAGGATGAT | 2.11 | 2.51 | 3.33 | 0.474 | 1.28 | 3.7 | 0.447 | 0.417

Row | Sequence | PBM binding z-score [1] | PBM binding z-score [2] | PBM binding z-score [3] | PBM binding z-score [4] | PBM binding z-score [5] | PBM binding z-score [6] | PBM binding z-score [7] | PBM binding z-score [8]
20 | CCGACTGGGTCATAAGGTTACCATAAGCCAGCCC | 3.46 | 4.62 | 3.25 | 0.935 | 3.8 | 3.13 | 1.94 | 0.993
21 | CAAACTAGGTCACCGGAAGGTCAACGTCCGCATG | 5.99 | 8.58 | 8.16 | 2.07 | 7.28 | 4.63 | 3.19 | 2.78
22 | GCTAGTTGGTCAGTAAAAGGTCACACACCGGTCG | 5.15 | 5.32 | 4.87 | 0.715 | 5.2 | 3.52 | 2.08 | 1.99
23 | TCTATTAGTTGATTAGGGCAACCGCAACAGCGGA | 0.671 | 0.648 | 0.445 | 0.932 | 0.721 | 0.679 | 0.272 | 0.125
24 | GCTCCTAGGTCAACTGATGGTCAGCTAAAGCTCG | 3.8 | 5.76 | 5.88 | 2.02 | 3.77 | 3.15 | 1.7 | 0.601
25 | GGAACGAGGGCAAAATTGATAGCATCTGTCGACG | 0.53 | 0.822 | 1.08 | 2.03 | 0.69 | 0.648 | -0.431 | 0.356
26 | TGTCAAACTTCAAAGGTAACGTAAGTATCCACAC | 0.582 | 0.654 | 0.586 | -0.455 | 0.655 | 1.1 | -0.0249 | -0.101
27 | CAAACTAGGTCACAGAGGCCAAAGTCCGTGCGTA | 3.73 | 4.88 | 5.37 | 2.45 | 3.63 | 3.66 | 1.54 | 2.62
28 | ACAGACAGGTGAGTGAAGGTAACTCGGCTGGACG | 0.0831 | 0.0852 | 0.044 | -0.351 | 0.256 | 1.38 | -0.708 | -0.648
29 | CTCGAAAGGTCGTTCTCAGGTGAGTATACCAAAC | 2.86 | 5.28 | 3.33 | 3.44 | 4.39 | 4.46 | 1.46 | 2.59
30 | TCATATAGATAAAAGGTGAAAGTCGGTGTGGTAA | 1.53 | 1.23 | 0.872 | 2.07 | 2.41 | 1.24 | 0.0496 | 0.309
31 | ATCTCTAGGTAAAGATAGTTCAGGGAATGCAAAT | 0.997 | 0.771 | 0.846 | 0.0937 | 0.459 | 0.742 | 0.0152 | 0.47
32 | CAGACTAGGTCAAGAGGTCAAAGTCCGCTTCCCG | 5.34 | 8 | 7.45 | 2.6 | 7.71 | 4.23 | 2.26 | 3.84
33 | ATGTCTAGGTAAAGTTCAGTGAAAGATCGATAGA | 2.59 | 2.12 | 2.62 | 1.25 | 1.5 | 1.17 | 0.000451 | 2.39
34 | CTCGAGAGGTCGTGCTCAGGTGAGTATACCAAAC | 2.12 | 4.24 | 2.53 | 2.74 | 3.82 | 4.08 | 1.06 | 1.49
35 | CGTCAAAGATCAACTAAGGTAACGTAAAGCACGC | 0.577 | 0.743 | 0.647 | 0.338 | 0.921 | 4.69 | 1.79 | 0.342
36 | TGATATAGGTAAACAGGTGAAAGTCCGTAAGTTA | 0.629 | 0.44 | 0.407 | -0.121 | 0.613 | 0.68 | 0.366 | 0.301
37 | CATACAGGGTCAGCTAGGCCAGAGAAGGGACGGC | 3.35 | 4.63 | 5.1 | 1.74 | 4.46 | 2.99 | 0.568 | 1.67
38 | AGAATGAGGTTACCAAACATCAGGGAAACGCTTG | 0.501 | 1.92 | 1.75 | 1.15 | 2.56 | 2.59 | 0.726 | 0.159

Row | Sequence | PBM binding z-score [1] | PBM binding z-score [2] | PBM binding z-score [3] | PBM binding z-score [4] | PBM binding z-score [5] | PBM binding z-score [6] | PBM binding z-score [7] | PBM binding z-score [8]
39 | CAGCCTAGCTCAGGGCCAGTATAGGAGGAACGTT | -0.467 | -0.693 | -0.422 | -0.824 | -0.971 | -0.848 | -0.716 | -0.754
40 | ACTATTAGTTGACTTAGGGCATCCGATACGACGC | 0.597 | 0.218 | 0.979 | 0.909 | 0.613 | 0.97 | 0.239 | 0.435
41 | ATCGCAAGGTCGTGAGGTGAGTATACAGAAAGGC | 2.13 | 2.76 | 2.38 | 1.62 | 3.06 | 3.33 | 2.41 | 1.55
42 | GCTGCTAGGTCAACTGATGGTCAGCAAAAGCTCG | 3.66 | 5.17 | 5.41 | 1.5 | 2.99 | 2.91 | 0.775 | 0.254
43 | GCATATAGGTAATACAAGGTGAAGGTCCGATTGT | 1.04 | 0.61 | 0.653 | 0.103 | 0.694 | 4.08 | 1.09 | -0.214
44 | CGAACTAGGTCAAGGTCAGTGAATCTCCGCACGC | 4.79 | 5.23 | 6.17 | 2.29 | 4.11 | 3.86 | 3.15 | 2.14
45 | ATATGTTGGTTATCGGGTCATTCAGTTTGCGCAT | 2.89 | 2.24 | 1.97 | 1.61 | 2.56 | 3.26 | 3.07 | 4
46 | CGAAGTAGGTCAAGGACAGTGAATCTCCGCACGC | 3.17 | 3.94 | 4.66 | 1.45 | 2.92 | 3.07 | 1.51 | 0.462
47 | TTACCAAGGTGTAGGTCGTTGATCCCTCTGTAGA | 0.426 | 0.051 | -0.436 | -0.0196 | 0.497 | 0.442 | 0.121 | 0.0922
48 | CCTCGGAGGGCAACAGGAGGTCAGAGCTGCCAGA | 3.73 | 5.71 | 4.23 | 0.315 | 3.16 | 3.26 | 0.313 | 1.22
49 | AATACAGGGTCACTAGGCGAGAGTAGGTACGAAT | 3.24 | 5.21 | 5.18 | 2.87 | 5.73 | 3.48 | 1.41 | 2.82
50 | GCTAGTCGGTCAGTAAAAGGTCACACACCGGTCG | 5.59 | 6.16 | 6.16 | 0.548 | 5.55 | 3.62 | 1.73 | 1.85
51 | TAGCATAGGTCATGGGCCAGTATACCACGCGAAC | 3.37 | 5.5 | 4.93 | 0.253 | 5.71 | 2.67 | -0.279 | 0.267
52 | TCGTGTAGATCAGCAGGTTAAGAAAGCTGGCCAA | -0.0746 | -0.298 | -0.396 | 0.345 | -0.115 | 0.0652 | -0.429 | -0.282
53 | TCATGTAGGTAAAGGTGAAAGTCGAACGATATGA | 1.61 | 1.69 | 1.37 | 0.705 | 1.91 | 1.28 | 0.0244 | 0.443
54 | AGTCAAAGTTCATCTAGGTAACCTAAGATATGCT | 4.08 | 5.61 | 6.14 | 4.79 | 4.87 | 3.21 | 0.817 | 5.75
55 | TCTAGCAGGCCACAGGGTCACTCAAGAGGTACGG | 3.28 | 3.5 | 2.75 | 0.4 | 3.39 | 2.94 | 1.16 | 2.07
56 | TCTATTAGTTGAAGGGCAACGGACGAGTCCGTTT | 1.19 | 0.697 | 0.572 | 1.53 | 0.756 | 0.343 | 0.0596 | 1.98
57 | GATACAGGGTCAGCCAGAGGCCAGAGTATGGAAA | 3.47 | 6.84 | 4.98 | 1.17 | 4.6 | 3.13 | 0.534 | 0.682
